Compound activity: PubChem BioAssay, National Center for Advancing Translational Sciences (NCATS)
TGFb SMAD3 inh = TGF-b pathway inhibition; Potency, µM (doses to about 46.1 µM), actives largely listed as inhibitors; AID 588855; actives 1.2% (n = 410,000); HepG2 CAGA-GFP TGF-b/SMAD3 reporter, GFP fluorescence, 18 h; TGF-beta stimulated, 500 pg/mL final; further: nearly all actives have a fitted effect of over 65% in size
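HEPG2 CAGA-GFP, 1000 cells/well; 2 h settle, 37 C; cpd via pin tool; TGF-b 500 pg/mL final; 18 h, 37 C; GFP imaging ex488/em500-530; %Activity normalised to -TGF-b and +DMSO controls; CRC fit, curve class.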
IL-1B inflam inh = inflammasome signaling inhibition, IL-1 beta readout; AID 743279; THP-1 LPS/ATP IL-1B secretion, AlphaLISA, 16 h; hits give low values; actives 4.7% (n = 360,000); activity change, % at 57.5 µM; in the data active means activity change below about -50%; inconclusive means mostly about -30% to -49%
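THP-1 cells pretreated 1 hr with compounds (up to 57.5 uM final), then stimulated with LPS (250 ng/mL final) plus ATP (1.25 mM final); secreted IL-1B measured by AlphaLISA after 16 hr, decreased signal indicating inhibition.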
TDP1 inh = inhibitors of human tyrosyl-DNA phosphodiesterase TDP1; actives 0.28% (n = 350,000); Q9NUW8; recombinant TDP1, AlphaScreen DNA substrate cleavage; Potency, µM (highest dose often 130 µM), usual class: inhibitors; further: nearly all actives have a fitted effect of over 40% in size
Target sequence (Q9NUW8 whole entry, looked up): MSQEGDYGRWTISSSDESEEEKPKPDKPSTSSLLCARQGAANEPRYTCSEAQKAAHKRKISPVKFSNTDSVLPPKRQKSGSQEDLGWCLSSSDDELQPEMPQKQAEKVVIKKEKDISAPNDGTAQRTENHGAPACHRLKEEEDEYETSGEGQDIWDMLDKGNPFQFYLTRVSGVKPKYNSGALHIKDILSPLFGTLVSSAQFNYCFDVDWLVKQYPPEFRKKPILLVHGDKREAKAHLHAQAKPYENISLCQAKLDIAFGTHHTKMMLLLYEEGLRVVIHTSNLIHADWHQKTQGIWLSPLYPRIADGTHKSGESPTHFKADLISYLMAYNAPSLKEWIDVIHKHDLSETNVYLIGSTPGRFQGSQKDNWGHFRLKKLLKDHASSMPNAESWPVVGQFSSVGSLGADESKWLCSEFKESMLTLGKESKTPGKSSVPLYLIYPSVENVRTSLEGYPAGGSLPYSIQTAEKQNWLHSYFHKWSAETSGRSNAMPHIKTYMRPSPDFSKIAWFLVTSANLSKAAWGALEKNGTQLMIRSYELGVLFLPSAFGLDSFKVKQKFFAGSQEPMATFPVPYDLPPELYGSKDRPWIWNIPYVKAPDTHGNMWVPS
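Signal: AlphaScreen proximity between streptavidin donor and anti-FITC acceptor beads on intact substrate. Reaction: Tdp1 1 nM, substrate 15 nM final, 5 min RT after 15 min compound preincubation.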
TDP1 cell noCPT = qHTS for Inhibitors of human tyrosyl-DNA phosphodiesterase 1 (TDP1): qHTS in cells in absence of CPT | Potency, µM (series often up to 46.2 µM), usual class: inhibitors | DT40 Tdp1-/- hTDP1 cells, no CPT, ATP luminescence, 48 h | AID 686978, 2013 | actives 15% (n = 420,000); further: nearly all actives have a fitted effect of over 55% in size
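A cellular qHTS used chicken DT40 cells lacking endogenous Tdp1 but carrying stably transfected human TDP1. Compounds were applied without camptothecin, and cell growth kinetics were judged by ATP-dependent luminescence after ≥48 hr.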
DT40 TDP1 CPT = growth inhibition of DT40 Tdp1-/-;hTDP1 cells with camptothecin (screen for TDP1 inhibitors); chicken DT40 Tdp1-/-;hTDP1 cells + 20 nM CPT, ATP luminescence, 48 h; Potency, µM (top dose mostly 46.2 µM), most hits filed as inhibitors; actives 12% (n = 420,000); AID 686979; further: nearly all actives have a fitted effect of over 55% in size
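Chicken DT40 Tdp1-/- cells complemented with human TDP1, 400 cells/well, exposed to compounds plus 20 nM camptothecin for at least 48 h at 37 C; viability read as ATP content by CellTiter-Glo luminescence.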
HepG2 tox = HepG2 cytotoxicity, counter-screen for TGF-b inhibitors; HepG2 CAGA-GFP viability, ATP luminescence, 18 h; Potency, µM (doses to about 46.1 µM), actives largely listed as cytotoxic; actives 0.76% (n = 410,000)
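CellTiter-Glo luminescence gave cytotoxicity after 18 hours at 37 degrees C. The cells were HepG2 CAGA-GFP in 1% FBS DMEM, stimulated with 500 pg/mL TGF-beta after compound addition. %Activity was normalised to no-cell wells (complete cell-killing) and DMSO (no toxicity), and curves were fitted and classified.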
Of the large screens only hits and unclear results are named; the others gave an inactive call. Hits are enriched below; roughly 18% of the tested compounds scored in any of these assays. Unless noted, the call rests on the fitted dose curve; in most records, active means well fitted curve in the direction sought with a large enough effect; inconclusive means small, poorly fitted or top-dose-only effect, or another doubt; inactive means no such curve, though single readings can be large; an effect the other way counts as inactive or inconclusive.

O=C(/C=C/[C@H]1O[C@@H](n2cnc3c(NC(=O)c4ccccc4)ncnc32)[C@H](O)[C@@H]1O)NCC1CCCCC1	none (no result: TDP1 inh)
CC1CCCN(C(=S)Nc2ccc(Nc3ccccc3)cc2)C1 (stereo unspecified)	TGFb SMAD3 inh inconclusive, IL-1B inflam inh -85.7, TDP1 cell noCPT 9.2µM, DT40 TDP1 CPT 10.3µM
CC(C)Nc1nc2c(S(=O)(=O)c3cccc(Cl)c3)nnn2c2ccsc12	none (no result: IL-1B inflam inh)
Cc1nc(-c2c(-c3ccc(O)cc3O)noc2C(F)(F)F)cs1	TGFb SMAD3 inh inconclusive, TDP1 cell noCPT 16µM, DT40 TDP1 CPT 18µM
COc1ccccc1-c1noc(CSc2nc3ccc(C)cc3[nH]2)n1	TDP1 cell noCPT 16.4µM, DT40 TDP1 CPT inconclusive (no result: IL-1B inflam inh)
O=C(O)CC/C(=N/NC(=O)CNC(=O)c1ccc2c(c1)OCCO2)c1ccccc1	none (no result: TDP1 inh)
COc1cc(C(C)=O)ccc1OCC(=O)N1CCc2ccccc2C1	none
CN(C)c1ccc(S(=O)(=O)N(C)C)cc1NC(=O)Cc1cccc2ccccc12	IL-1B inflam inh -52, TDP1 inh inconclusive, TDP1 cell noCPT inconclusive, DT40 TDP1 CPT inconclusive
COc1ccc(/C=N/NC(=O)c2nc(-c3ccccc3)n(-c3ccccc3)n2)c(O)c1	TDP1 cell noCPT 16.4µM, DT40 TDP1 CPT inconclusive
COCCN(C(=S)Nc1ccc(C)c(C)c1)C(C)c1ccco1 (stereo unspecified)	TGFb SMAD3 inh inconclusive, TDP1 cell noCPT inconclusive, DT40 TDP1 CPT inconclusive
O=C1NC2(C=Cc3c(ccc4ccccc34)O2)Oc2ccccc21 (stereo unspecified)	TDP1 cell noCPT 23µM, DT40 TDP1 CPT 23µM
Cc1ccc(-c2nn(-c3ccc(F)cc3)cc2C(=O)NCCCN2CCCC2=O)cc1	TGFb SMAD3 inh inconclusive, DT40 TDP1 CPT 0.21µM
CCc1cccc(NC(=O)CSc2nnc(Cc3ccc(OC)cc3)c(=O)[nH]2)c1	none
O=c1c2cc3c(cc2[nH]c(=S)n1C1CCN(Cc2ccccc2)CC1)OCO3	TDP1 cell noCPT inconclusive, DT40 TDP1 CPT 26µM
O=C(CSc1nc2ccsc2c(=O)n1-c1ccc(Cl)cc1)NCc1ccc(Cl)cc1	TDP1 cell noCPT inconclusive, DT40 TDP1 CPT inconclusive (no result: IL-1B inflam inh)
CCn1c(/C=C2\C(=O)N(C(C)C)c3ccccc32)nc2ccccc2c1=O	TDP1 cell noCPT inconclusive, DT40 TDP1 CPT inconclusive
CC(C)N1C(=O)/C(=C\c2nc3ccccc3c(=O)[nH]2)c2ccccc21	TGFb SMAD3 inh inconclusive, IL-1B inflam inh -100, TDP1 cell noCPT 29µM, DT40 TDP1 CPT inconclusive
CCN(CC(=O)NCCc1ccc(S(N)(=O)=O)cc1)Cc1nc2ccccc2c(=O)[nH]1	TDP1 cell noCPT inconclusive, DT40 TDP1 CPT 20.6µM
COc1ccc(C2c3[nH]c4ccccc4c3CCN2Cc2cccn2-c2ncccn2)cc1C (stereo unspecified)	TDP1 cell noCPT 16µM, DT40 TDP1 CPT 15µM
CC(C)C[C@@H](CC(=O)N[C@@H](CCCN)CC(=O)N[C@@H]1CCCC[C@H]1C(=O)N[C@H](CC(=O)N[C@@H](CCC(=O)O)CC(=O)O)Cc1ccccc1)NC(=O)[C@@H]1CNCC[C@H]1N	none (no result: TGFb SMAD3 inh, IL-1B inflam inh, TDP1 cell noCPT, DT40 TDP1 CPT, HepG2 tox)
CC(=O)N1CCc2cc(S(=O)(=O)Nc3ccc(C)cc3)ccc21	TDP1 cell noCPT inconclusive, DT40 TDP1 CPT inconclusive (no result: TDP1 inh)
O=C(/C=C/c1ccc([N+](=O)[O-])cc1)c1ccccc(=O)c1O	TGFb SMAD3 inh 3.2µM, IL-1B inflam inh -98, TDP1 cell noCPT 3.3µM, DT40 TDP1 CPT 2.6µM (no result: TDP1 inh)
CCN(CC)CCN(Cc1cc2cc3c(cc2[nH]c1=O)OCO3)C(=S)NC	none (no result: TDP1 inh)
O=c1c2cc3ccccc3nc2ncn1CCc1ccc(Cl)cc1	TDP1 cell noCPT inconclusive (no result: TGFb SMAD3 inh, TDP1 inh, HepG2 tox)
CCS(=O)(=O)NCCc1cc2ccc(C)cc2[nH]c1=O	none
O=C(Nc1ccc(F)cc1)[C@H](CSCc1ccccc1)N1Cc2ccccc2C1=O	none (no result: IL-1B inflam inh)
COc1ccc(N2CCN(C(CNC(=O)C(=O)NCC(OC)OC)c3ccco3)CC2)cc1 (stereo unspecified)	none
O=C(NCc1cccc(Cl)c1)c1cc(COc2ccc3ncccc3c2)on1	TGFb SMAD3 inh inconclusive, IL-1B inflam inh inconclusive, TDP1 cell noCPT 21µM, DT40 TDP1 CPT 16µM
